Values without a mark were called inactive.
Test system: NHEM-hTERT
Test: cell viability relative to DMSO control (fraction of DMSO control); higher = less cytotoxic, active = 0.5 or less
Conditions: 1 µM; 120 h
How it was run: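 Three cell types were screened against 315 approved anti-cancer drugs from TargetMol, acoustically pre-spotted in 384-well plates at 1 µM in duplicate over 120 h: NHEM-hTERT immortalized melanocytes (2500/well), patient-derived Mel-DCC-11 and its resistant subline Mel-DCC-11-R (both 1500/well), all in 40 µl per well. The subline was tested alone and with 8 µM of its selecting drug. Viability, measured by luminescence, was normalised to vehicle controls and averaged across duplicates, with ATPlite 1step as the readout.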

Compared with NC(=O)c1cccc2cn(-c3ccc([C@@H]4CCCNC4)cc3)nc12 [Niraparib], O=C(/C=C/c1ccc(O)cc1)c1ccc(O)cc1O [Isoliquiritigenin] is higher in cell viability: 0.932 for the first, 0.982 for the second.

Compared with COc1ccc(-c2cc(=S)ss2)cc1 [Anethole trithione], COc1ccc2cc3[n+](cc2c1OC)CCc1cc2c(cc1-3)OCO2 [Berberine] is higher in cell viability: 1.05 for the first, 1.1 for the second.

Going from CO[C@H]1C[C@@H]2CC[C@@H](C)[C@@](O)(O2)C(=O)C(=O)N2CCCC[C@H]2C(=O)O[C@H]([C@H](C)C[C@@H]2CC[C@@H](O)[C@H](OC)C2)CC(=O)[C@H](C)/C=C(\C)[C@@H](O)[C@@H](OC)C(=O)[C@H](C)C[C@H](C)/C=C/C=C/C=C/1C [Rapamycin] to CO[C@H]1C[C@@H]2CC[C@@H](C)[C@@](O)(O2)C(=O)C(=O)N2CCCC[C@H]2C(=O)O[C@H]([C@H](C)C[C@@H]2CC[C@@H](OC(=O)C(C)(CO)CO)[C@H](OC)C2)CC(=O)[C@H](C)/C=C(\C)[C@@H](O)[C@@H](OC)C(=O)[C@H](C)C[C@H](C)/C=C/C=C/C=C/1C [Temsirolimus], the cell viability falls from 0.819 to 0.758.

Compared with CCN(CC)CCOc1ccc2c(c1)C(=O)c1cc(OCCN(CC)CC)ccc1-2.Cl.Cl [Tilorone dihydrochloride], COc1c(OCCCN2CCOCC2)ccc2c1N=C(NC(=O)c1cnc(N)nc1)N1CCN=C21 [Copanlisib] is lower in cell viability: 1.15 for the first, 0.829 for the second.

Compared with COc1ccc2cc1Oc1ccc(cc1)C[C@H]1c3cc(c(OC)cc3CCN1C)Oc1c(OC)c(OC)cc3c1[C@H](C2)N(C)CC3 [Tetrandrine], COc1cc2c(Nc3ccc(Br)cc3F)ncnc2cc1OCC1CCN(C)CC1 [Vandetanib] is lower in cell viability: 1.25 for the first, 1.02 for the second.

Compared with COc1cc([C@@H]2c3cc4c(cc3[C@@H](O[C@@H]3O[C@@H]5CO[C@@H](c6cccs6)O[C@H]5[C@H](O)[C@H]3O)[C@H]3COC(=O)[C@H]23)OCO4)cc(OC)c1O [Teniposide], CN(C)C/C=C/C(=O)Nc1cc2c(Nc3ccc(F)c(Cl)c3)ncnc2cc1O[C@H]1CCOC1 [Afatinib] is higher in cell viability: 0.746 for the first, 1.01 for the second.

Compared with N#Cc1ccnc(N2C(=O)CC[C@H]2C(=O)N(c2cncc(F)c2)[C@H](C(=O)NC2CC(F)(F)C2)c2ccccc2Cl)c1 [Ivosidenib], CC(C)CN(C[C@@H](O)[C@H](Cc1ccccc1)NC(=O)O[C@H]1CCOC1)S(=O)(=O)c1ccc(N)cc1 [Amprenavir] is lower in cell viability: 1.27 for the first, 0.952 for the second.

First: Nc1ncnc2c1ncn2[C@@H]1O[C@H](CO)[C@@H](O)[C@@H]1O [Vidarabine]
Second: C#CCC(Cc1cnc2nc(N)nc(N)c2n1)c1ccc(C(=O)N[C@@H](CCC(=O)O)C(=O)O)cc1 (some centres not stated) [Pralatrexate]
The cell viability of the first is higher: 1.02 for the first, 0.982 for the second.

Compared with Nc1nc(=O)c2c([nH]1)NC[C@H](CNc1ccc(C(=O)N[C@@H](CCC(=O)[O-])C(=O)[O-])cc1)N2C=O.[Ca+2] [Calcium Levofolinate], C[C@@H]1C[C@H]2[C@@H]3CCC4=CC(=O)C=C[C@]4(C)[C@@]3(F)[C@@H](O)C[C@]2(C)[C@@]1(O)C(=O)COP(=O)([O-])[O-].[Na+].[Na+] [Dexamethasone Sodium Phosphate] is higher in cell viability: 1.02 for the first, 1.2 for the second.

Compared with N.N.O=C([O-])C[O-].[Pt+2] [Nedaplatin], CCCCCCCCCCCCCC(=O)[O-].CCCCCCCCCCCCCC(=O)[O-].N[C@@H]1CCCC[C@H]1N.[Pt+2] [Miriplatin] is lower in cell viability: 1.08 for the first, 1.03 for the second.

Going from CC1(C)O[C@H]2CC(=O)OC[C@]23[C@H]2CC[C@@]4(C)[C@H](c5ccoc5)OC(=O)[C@H]5O[C@]54[C@]2(C)C(=O)C[C@@H]13 [Limonin] to CC(/C=C/C=C(\C)C(=O)O[C@@H]1O[C@H](CO[C@@H]2O[C@H](CO)[C@@H](O)[C@H](O)[C@H]2O)[C@@H](O)[C@H](O)[C@H]1O)=C\C=C\C=C(C)\C=C\C=C(/C)C(=O)O[C@@H]1O[C@H](CO[C@@H]2O[C@H](CO)[C@@H](O)[C@H](O)[C@H]2O)[C@@H](O)[C@H](O)[C@H]1O [Crocin], the cell viability falls from 1.21 to 1.12.
